Reference: ChEMBL document CHEMBL1961873, “Compounds: GSK PKIS; Assays: Nanosyn kinase panel” (2012)

What follows are compounds tested against T1, Serine/threonine-protein kinase BRSK2 (Homo sapiens) (UniProt Q8IWQ3). Details: at 0.1 µM.
T1 sequence (whole entry): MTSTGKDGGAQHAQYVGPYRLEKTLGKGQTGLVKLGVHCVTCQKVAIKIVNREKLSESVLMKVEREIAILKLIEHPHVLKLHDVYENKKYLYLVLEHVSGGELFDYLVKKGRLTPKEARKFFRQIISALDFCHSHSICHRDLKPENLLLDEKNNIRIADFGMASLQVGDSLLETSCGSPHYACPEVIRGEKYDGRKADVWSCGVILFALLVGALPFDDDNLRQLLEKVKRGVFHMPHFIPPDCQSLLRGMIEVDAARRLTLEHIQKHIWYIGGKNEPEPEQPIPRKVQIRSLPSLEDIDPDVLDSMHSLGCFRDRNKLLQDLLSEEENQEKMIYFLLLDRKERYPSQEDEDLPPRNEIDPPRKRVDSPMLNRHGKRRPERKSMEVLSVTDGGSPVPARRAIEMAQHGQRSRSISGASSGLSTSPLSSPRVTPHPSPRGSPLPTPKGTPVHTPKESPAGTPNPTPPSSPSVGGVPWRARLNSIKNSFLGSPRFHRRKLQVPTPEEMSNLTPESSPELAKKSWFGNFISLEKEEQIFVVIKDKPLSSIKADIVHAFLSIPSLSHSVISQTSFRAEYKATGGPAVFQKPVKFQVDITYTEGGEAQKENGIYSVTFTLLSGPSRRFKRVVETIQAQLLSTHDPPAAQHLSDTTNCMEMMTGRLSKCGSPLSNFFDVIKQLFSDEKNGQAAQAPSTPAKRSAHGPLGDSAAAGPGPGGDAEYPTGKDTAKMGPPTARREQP
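Also: values are mean inhibition of BRSK2 from the GSK PKIS screening dataset.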

Structure (SMILES) | inhibition
COc1cc2ncn(-c3cc(O[C@H](C)c4ccccc4Cl)c(C(N)=O)s3)c2cc1OC | 42%
NC(=O)c1ccc(-c2nc(-c3ccccn3)c(-c3ccc4c(c3)OCO4)[nH]2)cc1 | 0.53%
Cn1cc(C=C2C(=O)Nc3cccnc32)c2ccccc21 | 6.03%
CNC(=O)c1cncc(/C=C/c2c(Cl)cccc2Cl)c1 | 1.54%
COc1cc2ncn(-c3cc(OCc4ccccc4C(F)(F)F)c(C(N)=O)s3)c2cc1OC | 14.8%
O=C1Nc2ccc(C(=O)c3ccco3)cc2C1=Cc1cc(Cl)c(O)c(Cl)c1 | 3.02%
COc1ccc(-c2nn3ncccc3c2-c2ccnc(Nc3ccc(Cl)c(C(F)(F)F)c3)n2)cc1 | 2.7%
CS(=O)(=O)Nc1ccc(N/C=C2\C(=O)Nc3ccccc32)cc1 | 4.09%
Fc1cccc(COc2ccc(Nc3ncnc4sc(-c5cccs5)cc34)cc2Cl)c1 | 0.22%
CCN1CCC(CC(=O)Nc2n[nH]c3nc(-c4cccs4)c(Br)cc23)CC1 | 2.29%
O=C1NC(=O)C(c2ccccc2Cl)=C1Nc1cccc(O)c1 | 1.63%
CCn1c(-c2nonc2N)nc2cncc(C(=O)N3CCNCC3)c21 | -0.27%
CN1CCC(C(=O)Nc2n[nH]c3nnc(-c4ccccc4)cc23)CC1 | 2.62%
CS(=O)(=O)CCN(CC#N)Cc1ccc(-c2ccc3ncnc(Nc4ccc(OCc5cccc(F)c5)c(Cl)c4)c3c2)o1 | 0.28%
COc1ccc(-c2coc3ncnc(N)c23)cc1 | 2.46%
Cc1ccc(NC(=O)c2ccnc(N3CCCC3)c2)cc1-c1ccc(C(=O)NCC2CC2)cc1 | 2.81%
CCn1c(-c2nonc2N)nc2c(C#CC(C)(C)O)nc(CN3CCCC3)cc21 | 1.38%

Structure (SMILES) | inhibition
CCn1c(-c2nonc2N)nc2c(N3CCCC3)nccc21 | 1.48%
[O-][S+]1CCN(Cc2ccc(-c3ccc4ncnc(Nc5ccc(OCc6ccccc6)c(F)c5)c4c3)o2)CC1 | 4.69%
CCCN1CCC=C(c2ccc(Nc3nc(Nc4ccccc4C(N)=O)c4cc[nH]c4n3)c(C)c2)C1 | 2.36%
CC1=C(C(=O)Nc2ccc3[nH]ncc3c2)C(c2ccc(F)cc2)NC(=O)N1 (centres undefined) | 1.99%
COc1cccc(-n2ncc3c(N/N=C/c4cccc(F)c4)ncnc32)c1 | 2.69%
Cc1ccc(C(=O)NC2CCCCC2)cc1-c1ccc(C(=O)NCC2CC2)cc1 | 1.87%
Nc1ncnc2occ(-c3ccc(NC(=O)Nc4cc(C(F)(F)F)cc(C(F)(F)F)c4)cc3)c12 | 1.11%
CC(C)=Cc1cccc2c1/C(=N/Nc1ccc(S(N)(=O)=O)cc1)C(=O)N2 | 14.6%
CC1=C(C(=O)Nc2ccc3[nH]ncc3c2)C(c2ccc3ccccc3c2)CC(=O)N1 (centres undefined) | 3.96%
COc1ccc(-c2ccncc2)cc1C(N)=O | 4.68%
COc1cc2ncn(-c3cc(OCc4ccccc4Cl)c(C(N)=O)s3)c2cc1OC | 12.4%
CCn1c(-c2nonc2N)nc2cnc(Oc3cccc(NC(=O)c4ccc(OCCN5CCOCC5)cc4)c3)cc21 | 1.64%
CN(C)c1cc2c(Nc3ccc4nc(Cc5ccccc5)[nH]c4c3)ncnc2cn1 | 3.85%
N#Cc1c(NC(=O)c2cccc3ccccc23)sc2c1CCCC2 | 1.18%
Cc1cccc(-c2n[nH]cc2-c2ccc3ncccc3n2)n1 | 2.17%
NS(=O)(=O)c1cccc(-c2ccc3c(NC(=O)C4CC4)n[nH]c3c2)c1 | 12.6%
O=C1NC(=O)C(c2cccc(Cl)c2)=C1Nc1ccc(O)c(Cl)c1 | 2.05%
